# High-throughput results (PubChem)
# Rows were chosen to be rich in hits. Some 19% of all compounds tested hit in one or more screens of this group.
# HT1080-NT tox: kills 2HG-producing HT-1080-NT fibrosarcoma cells | Potency, µM (top dose mostly 46.1 µM), inactives show at the top dose activity, negative = less viability, actives largely listed as cytotoxic | HT-1080-NT fibrosarcoma viability, CellTiter-Glo ATP luminescence, 48 h | 1.6% of 360,000 active;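 also: NT is the 2HG producing partner of a matched IDH1 knockdown line; potency is read from the fitted curve at half-maximal effect; 0% = DMSO-treated cells and -100% = media-only wells without cells; nearly all actives have a fitted effect of over 55% in size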
#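 Fibrosarcoma NT cells, 750 per well in 5% FBS RPMI, were exposed to compound for 48 hours. Viability: CellTiter-Glo luminescence.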
# IL1B secr inh: inflammasome signaling inhibition, IL-1 beta readout; AID 743279; THP-1 LPS/ATP IL-1B secretion, AlphaLISA, 16 h; active compounds read low; activity change, % at 57.5 µM; 4.7% of 360,000 active; in the data active = activity change below about -50%; inconclusive = mostly about -30% to -49%
#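 Secreted IL-1B measured by AlphaLISA bead assay after 16 h compound exposure of THP-1 cells; compounds (final up to 57.5 uM) added 1 h before LPS (250 ng/mL) and ATP (1.25 mM) stimulation; lower signal means less secretion.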
# ELG1 DNA repair: blocks ELG1-dependent DNA repair in HEK293T cells; Potency, µM (series often up to 46.1 µM), inactives show top-dose activity change, negative = inhibition, actives largely listed as inhibitors; 2.3% of 330,000 active; HEK293T ELG1-luciferase reporter, luminescence, 16 h; DNA damage induced by 5-fluorouridine; AID 504467; also: potency is read from the fitted curve at half-maximal effect; nearly all actives have a fitted effect of over 55% in size
#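 Quantitative HTS, concentration-response format. 2,000 cells/well co-treated with 5-fluorouridine and compound, 16 hr in 5% CO2 at 37 °C; ONE-Glo luminescence read after 30 min.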
# DT40 TDP1 CPT: growth inhibition of DT40 Tdp1-/-;hTDP1 cells with camptothecin (screen for TDP1 inhibitors) | chicken DT40 Tdp1-/-;hTDP1 cells + 20 nM CPT, ATP luminescence, 48 h | 12% of 420,000 active | Potency, µM (highest dose often 46.2 µM), inactives show top-dose activity change, negative = growth inhibition, usual class: inhibitors; also: potency is read from the fitted curve at half-maximal effect; nearly all actives have a fitted effect of over 55% in size
#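 Chicken DT40 Tdp1-/- cells complemented with human TDP1, 400 cells/well, exposed to compounds plus 20 nM camptothecin for at least 48 h at 37 C; viability read as ATP content by CellTiter-Glo luminescence.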
# HT1080 IDH1KD tx: kills HT-1080 cells with IDH1 knockdown; AID 686971; Potency, µM (highest dose often 46.1 µM), inactives show at the top dose activity, negative = toxicity, most hits filed as cytotoxic; 2% of 360,000 active; HT-1080 IDH1 knockdown viability, ATP luminescence, 48 h;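 also: potency is read from the fitted curve at half-maximal effect; 0% = DMSO wells and -100% = cell-free medium wells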
#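 Using the IDH1-knockdown HT-1080 line run in the same batch and compound series as the NT line, viability after 48 h at 37 °C was determined by CellTiter-Glo luminescence and expressed as % activity.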
# TDP1 cell noCPT: qHTS for Inhibitors of human tyrosyl-DNA phosphodiesterase 1 (TDP1): qHTS in cells in absence of CPT | Potency, µM (titrated, usually from 46.2 µM), without a hit: at the top dose activity change, negative = growth inhibition, hits mostly inhibitors | 15% of 420,000 active | AID 686978, 2013 | DT40 Tdp1-/- hTDP1 cells, no CPT, ATP luminescence, 48 h; also: potency is read from the fitted curve at half-maximal effect; nearly all actives have a fitted effect of over 55% in size
#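 Camptothecin absent (DMSO only). Human TDP1-complemented DT40 knockout cells, 400 cells/well, 37 °C for minimum 48 hr; ATP measured via CellTiter-Glo, 30 min dark incubation, luminescence.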
# * = called active by the depositor; ? = inconclusive; . = not tested or not shown; [ ] = another dose, or the depositor's remark. Unless noted, calls follow the shape of the dose curve; as a rule, active = well fitted curve in the direction sought with a large enough effect; inconclusive = small, poorly fitted or top-dose-only effect, or another doubt; inactive = no such curve, though single readings can be large; an effect the other way counts as inactive or inconclusive. Unless noted, % is scaled to controls: 0 for no effect and ±100 for the full control effect.
SMILES,HT1080-NT tox,IL1B secr inh,ELG1 DNA repair,DT40 TDP1 CPT,HT1080 IDH1KD tx,TDP1 cell noCPT
CCNC(=O)/C(C#N)=C/c1c(N2CCCCCC2)nc2c(C)cccn2c1=O,0.2%,?,-24.9%,?,-9.9%,23.1µM*
NC(=NC1C2CC3CC(C2)CC1C3)Nc1ccc(I)cc1 (stereo unspecified),.,.,.,4.11µM*,.,3.66µM*
Cc1cc(C)n(C(C)CC(=O)Nc2ccc(Cl)cc2C)n1 (stereo unspecified),.,.,.,-26.2%,.,?
CN(CC(=O)Nc1cccc(S(=O)(=O)N(C)C)c1)Cc1ccccc1,7.6%,13.3,?,-28.3%,0.9%,?
COc1cc(-c2noc(C)c2C#Cc2ccccn2)cc(OC)c1OC,1.64µM*,60.2,?,0.651µM*,2.06µM*,1.03µM*
Cc1ccc(CN2C(=O)NC(Cc3c[nH]c4ccccc34)C2=O)cc1 (stereo unspecified),8.4%,9.4,3.9%,3.6%,10.5%,-4.0%
O=c1onc(-c2ccccc2)c2ccccc12,5.3%,-17.1,.,4.0%,5.5%,13.1%
Cc1ccccc1OCCCCCNCCO,-12.0%,0.9,0.4%,-8.1%,4.5%,-28.5%
Cn1c(SCC(=O)Nc2nccs2)nnc1-c1ccc(S(=O)(=O)N2CCCC2)cc1,10.7%,10.5,-8.6%,-10.2%,11.9%,-18.6%
COc1ccc(-c2noc(C3CC(=O)N(c4ccccc4)C3)n2)c(OC)c1 (stereo unspecified),.,.,.,-20.0%,.,-22.3%
Cc1noc(C)c1CSc1nc2ccccc2c(=O)n1-c1ccccc1,?,-5.8,-18.5%,6.51µM*,9.2µM*,5.8µM*
COc1ccc(CCNc2nc(N3CCCCC3)nc(N3CCCCC3)n2)cc1OC,?,-17.1,20.6µM*,?,?,23.1µM*
CN(C)c1ccc(/C=C/c2cc(N(C)C)nc3ccccc23)cc1,.,.,.,1µM*,.,0.891µM*
O=C(O)C1=C(CSc2nnnn2CS(=O)(=O)O)CS[C@@H]2[C@H](NC(=O)[C@H](O)c3ccccc3)C(=O)N12,.,.,.,2.0%,.,-28.1%
COC(=O)C1=COC(O[C@H]2OC(CO)[C@H](O)C(O)C2O)[C@H]2C1C(=O)C[C@@H]2C (stereo partly specified),.,.,.,3.7%[9.04 µM],.,-9.2%[9.04 µM]
COc1ccc(NCc2cc3ccccc3[nH]c2=O)cc1,-8.2%,41.8,3.7%,?,-22.4%,?
COc1cc2[nH]c(=O)n(Cc3ccc(C(=O)NCc4ccccc4)cc3)c(=O)c2cc1OC,.,.,.,18.4µM*,.,?
O=C(COC(=O)/C=C/c1ccc([N+](=O)[O-])cc1)Nc1ccc2[nH]c(=O)[nH]c2c1,0.4%,3.6,8.1%,-14.9%,5.7%,19.5%
CCOc1ccc(NC(=O)CN2CCN(CC(=O)Nc3ccc(OC)cc3OC)CC2)cc1,?,31.6,?,?,-7.4%,?
Oc1cc(Cc2ccccc2)cnc1CN1CCCCC1,13.8%,-28.0,18.8%,6.3%,12.0%,-3.0%
Cc1ccc2c(Cl)c(Cc3ccccc3)c(=S)[nH]c2n1,0.4%,-5.7,.,?,-17.8%,?
CC(C)(C)OC(=O)C[C@H]1C/C=C\C[C@@H](CC(=O)N(CCO)Cc2ccccc2)C(=O)N2CCC[C@H]2COC1=O,-3.7%,-18.6,23.1µM*,18.4µM*,-2.0%,?
O=C(NCCc1cccnc1)C1CCC(=O)N(Cc2ccc(Cl)cc2)C1 (stereo unspecified),3.1%,2.4,16.2%,2.6%,4.4%,18.9%
Cc1ccc(-n2cnc3cc(C(=O)NC4CCCCCC4)ccc32)c(C)c1,.,.,.,?,.,16.4µM*
COc1ccc(NCc2cc3cc(OC)ccc3[nH]c2=O)cc1,-10.0%,-11.1,?,8.2µM*,-8.3%,23.1µM*
SMILES,HT1080-NT tox,IL1B secr inh,ELG1 DNA repair,DT40 TDP1 CPT,HT1080 IDH1KD tx,TDP1 cell noCPT
CCCCC[C@@H](C)N1C[C@H](COCc2ccccc2)Oc2cc(N3CCC[C@H]3C(N)=O)ccc2S1(=O)=O,-17.7%,-10.8,.,2.91µM*,-12.5%,6.51µM*
CCCCC(CC)CNC(=O)CN1C(=O)CSc2ccc(S(=O)(=O)N3CCOCC3)cc21 (stereo unspecified),.,.,.,16.4µM*,.,13µM*
O=C(CSc1nc(-c2ccccc2)[nH]c1-c1ccccc1)Nc1ccc2c(c1)OCO2,.,.,.,20.6µM*,.,14.6µM*
Cc1cccc(C(=O)OCC(=O)NCCN2C(=O)CSC2=O)c1[N+](=O)[O-],?,0.0,13.2%,0.1%,8.0%,6.3%
O=C1[C@H]2[C@@H](c3ccccc3)N[C@]3(CCCN(Cc4ccc(Cl)cc4)C3=O)[C@H]2C(=O)N1Cc1ccccc1,-17.5%,?,.,23.1µM*,-29.3%,8.2µM*
CC(Sc1nc(-c2ccccc2)c(-c2ccccc2)[nH]1)C(=O)NCC1CCCO1 (stereo unspecified),-9.7%,6.3,.,?,-2.5%,23.1µM*
O=C(Nc1ccc(F)c(Cl)c1)C1CCCN(S(=O)(=O)c2cccc3nsnc23)C1 (stereo unspecified),.,.,.,16.4µM*,.,23.1µM*
CNC(=S)/N=C(/Nc1ccccc1)c1ccccc1,5.9%,-68.9*,-8.9%,-19.7%,6.2%,6.8%
COc1c(C)cc(Br)cc1C(=O)Nc1ccccc1N1CCN(C(=O)c2ccccc2)CC1,15.4%,13.5,-5.2%,?,29.1%,14.6µM*
Cc1[nH]n(-c2ccccc2)c(=O)c1C=Nc1ccc(S(=O)(=O)Nc2nccs2)cc1,-0.8%,0.9,-6.0%,?,-8.4%,-9.4%
COC(=O)c1ccc(Cn2c(C)c(C(=O)Nc3cccc(Oc4ccccc4)c3)sc2=O)o1,1.1%,?,.,?,-19.3%,?
CCOC(=O)c1c(NC(=S)N2CCOCC2)sc2c1CCN(C(=O)OCC)C2,9.2µM*,.,23.1µM*,?,11.6µM*,?
O=C(CSc1nnc(-c2ccc(F)cc2)c2ccccc12)Nc1cccc(Cl)c1,-2.3%,-95.2*,-23.9%,?,-11.7%,?
